Results on 15 sequences are retold here after paper PMC8384837, “Expanding the binding specificity for RNA recognition by a PUF domain”.

Common to all, as to assay: yeast three-hybrid, YBZ-1, SC-Leu-His + 0.5 mM 3-AT, 4 days
What all share (settings): tags: N-Gal4 AD-HA kept; label: inside an RPR1-promoter hybrid RNA with tandem MS2 sites; ssRNA

One assay deals with PUM1 PUF domain R1-GLR (Homo sapiens, UniProt Q14671 828-1176, S863G;R864L;Q867R). In a few lines: (§1)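 Pumilio-1 PUF domain libraries, randomized at the three base-contacting residues of each repeat, were co-expressed with matching RNA elements from a centromeric plasmid in strain YBZ-1, which carries a LexA–MS2 coat fusion and a HIS3 reporter. Transformants grew for four days on SC-Leu (input) or on SC-Leu-His + 0.5 mM 3-AT (selection), and the repeat regions were PCR-amplified and Illumina-sequenced. The interaction score is the log change in variant frequency from input to selection. That logarithm is base 2, with a pseudocount of 1 where a variant was absent.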
Sequence of PUM1 PUF domain R1-GLR (Q14671 828-1176 S863G/R864L/Q867R): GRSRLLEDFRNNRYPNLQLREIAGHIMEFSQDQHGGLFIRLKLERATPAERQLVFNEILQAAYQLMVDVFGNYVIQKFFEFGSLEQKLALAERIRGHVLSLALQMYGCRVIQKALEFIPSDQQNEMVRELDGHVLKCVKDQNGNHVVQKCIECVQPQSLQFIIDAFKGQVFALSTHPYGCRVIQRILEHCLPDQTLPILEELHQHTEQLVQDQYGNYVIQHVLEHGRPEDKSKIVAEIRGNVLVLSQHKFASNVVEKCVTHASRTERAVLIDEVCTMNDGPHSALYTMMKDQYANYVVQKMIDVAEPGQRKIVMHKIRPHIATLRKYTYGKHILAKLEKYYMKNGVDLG

A further assay concerns the target PUM1 PUF domain R4-AMV (Homo sapiens, UniProt Q14671 828-1176, N971A;H972M;Q975V). In a few lines: as §1
Another assay deals with PUM1 PUF domain R4-WGC (Homo sapiens, UniProt Q14671 828-1176, N971W;H972G;Q975C). In a few lines:
as §1

For the next assay, the target named is PUM1 PUF domain R5-HRM (Homo sapiens, UniProt Q14671 828-1176, C1007H;Q1011M). In a few lines: as §1
Sequence of PUM1 PUF domain R5-HRM (Q14671 828-1176 C1007H/Q1011M): as the sequence (Q14671 828-1176 S863G/R864L/Q867R) above, with G36S, L37R, R40Q, C180H, Q184M counted along it
In another assay the target is PUM1 PUF domain R8-MWR (Homo sapiens, UniProt Q14671 828-1176, N1122M;Y1123W;Q1126R). The procedure, abridged: as §1
Sequence of PUM1 PUF domain R8-MWR (Q14671 828-1176 N1122M/Y1123W/Q1126R): as the sequence (Q14671 828-1176 S863G/R864L/Q867R) above, with G36S, L37R, R40Q, N295M, Y296W, Q299R counted along it
Another assay addresses PUM1 PUF domain R5-LYM (Homo sapiens, UniProt Q14671 828-1176, C1007L;R1008Y;Q1011M). In a few lines:
as §1

Another assay deals with PUM1 PUF domain R3-RTR (Homo sapiens, UniProt Q14671 828-1176, C935R;R936T;Q939R). In a few lines: as §1
Sequence of PUM1 PUF domain R3-RTR (Q14671 828-1176 C935R/R936T/Q939R): as the sequence (Q14671 828-1176 S863G/R864L/Q867R) above, with G36S, L37R, R40Q, C108R, R109T, Q112R counted along it
In the next assay the target is PUM1 PUF domain R5-CHG (Homo sapiens, UniProt Q14671 828-1176, R1008H;Q1011G). The procedure, abridged:
as §1

In the next assay the target is PUM1 PUF domain R4-VSI (Homo sapiens, UniProt Q14671 828-1176, N971V;H972S;Q975I). In a few lines: as §1
Sequence of PUM1 PUF domain R4-VSI (Q14671 828-1176 N971V/H972S/Q975I): as the sequence (Q14671 828-1176 S863G/R864L/Q867R) above, with G36S, L37R, R40Q, N144V, H145S, Q148I counted along it
The target of a further assay is PUM1 PUF domain R5-RQS (Homo sapiens, UniProt Q14671 828-1176, C1007R;R1008Q;Q1011S). In a few lines:
as §1

The next assay addresses PUM1 PUF domain R5-RRL (Homo sapiens, UniProt Q14671 828-1176, C1007R;Q1011L). The procedure, abridged:
as §1

The target of a further assay is PUM1 PUF domain R8-RFV (Homo sapiens, UniProt Q14671 828-1176, N1122R;Y1123F;Q1126V). The procedure, abridged:
as §1

The next assay concerns the target PUM1 PUF domain R3-IWA (Homo sapiens, UniProt Q14671 828-1176, C935I;R936W;Q939A). The procedure, abridged:
as §1

The next assay deals with PUM1 PUF domain R5-KFT (Homo sapiens, UniProt Q14671 828-1176, C1007K;R1008F;Q1011T). In a few lines:
as §1

A further assay addresses PUM1 PUF domain R7-RVL (Homo sapiens, UniProt Q14671 828-1176, S1079R;N1080V;E1083L). In a few lines: as §1
The next assay concerns the target PUM1 PUF domain R1-TVE (Homo sapiens, UniProt Q14671 828-1176, S863T;R864V;Q867E). The procedure, abridged:
as §1

Another assay concerns the target PUM1 PUF domain R2-LWY (Homo sapiens, UniProt Q14671 828-1176, N899L;Y900W;Q903Y). The procedure, abridged:
as §1

A further assay deals with PUM1 PUF domain R5-QWN (Homo sapiens, UniProt Q14671 828-1176, C1007Q;R1008W;Q1011N). In a few lines: as §1
Sequence of PUM1 PUF domain R5-QWN (Q14671 828-1176 C1007Q/R1008W/Q1011N): as the sequence (Q14671 828-1176 S863G/R864L/Q867R) above, with G36S, L37R, R40Q, C180Q, R181W, Q184N counted along it
The next assay has as its target PUM1 PUF domain R8-HWR (Homo sapiens, UniProt Q14671 828-1176, N1122H;Y1123W;Q1126R). The procedure, abridged:
as §1

Another assay has as its target PUM1 PUF domain R8-PYS (Homo sapiens, UniProt Q14671 828-1176, N1122P;Q1126S). The procedure, abridged:
as §1

Sequence of PUM1 PUF domain R5-CHG (Q14671 828-1176 R1008H/Q1011G): as the sequence (Q14671 828-1176 S863G/R864L/Q867R) above, with G36S, L37R, R40Q, R181H, Q184G counted along it
Sequence of PUM1 PUF domain R4-AMV (Q14671 828-1176 N971A/H972M/Q975V): as the sequence (Q14671 828-1176 S863G/R864L/Q867R) above, with G36S, L37R, R40Q, N144A, H145M, Q148V counted along it
Sequence of PUM1 PUF domain R5-RQS (Q14671 828-1176 C1007R/R1008Q/Q1011S): as the sequence (Q14671 828-1176 S863G/R864L/Q867R) above, with G36S, L37R, R40Q, C180R, R181Q, Q184S counted along it
Sequence of PUM1 PUF domain R4-WGC (Q14671 828-1176 N971W/H972G/Q975C): as the sequence (Q14671 828-1176 S863G/R864L/Q867R) above, with G36S, L37R, R40Q, N144W, H145G, Q148C counted along it
Sequence of PUM1 PUF domain R5-RRL (Q14671 828-1176 C1007R/Q1011L): as the sequence (Q14671 828-1176 S863G/R864L/Q867R) above, with G36S, L37R, R40Q, C180R, Q184L counted along it
Sequence of PUM1 PUF domain R3-IWA (Q14671 828-1176 C935I/R936W/Q939A): as the sequence (Q14671 828-1176 S863G/R864L/Q867R) above, with G36S, L37R, R40Q, C108I, R109W, Q112A counted along it
Sequence of PUM1 PUF domain R8-RFV (Q14671 828-1176 N1122R/Y1123F/Q1126V): as the sequence (Q14671 828-1176 S863G/R864L/Q867R) above, with G36S, L37R, R40Q, N295R, Y296F, Q299V counted along it
Sequence of PUM1 PUF domain R8-HWR (Q14671 828-1176 N1122H/Y1123W/Q1126R): as the sequence (Q14671 828-1176 S863G/R864L/Q867R) above, with G36S, L37R, R40Q, N295H, Y296W, Q299R counted along it
Sequence of PUM1 PUF domain R1-TVE (Q14671 828-1176 S863T/R864V/Q867E): as the sequence (Q14671 828-1176 S863G/R864L/Q867R) above, with G36T, L37V, R40E counted along it
Sequence of PUM1 PUF domain R2-LWY (Q14671 828-1176 N899L/Y900W/Q903Y): as the sequence (Q14671 828-1176 S863G/R864L/Q867R) above, with G36S, L37R, R40Q, N72L, Y73W, Q76Y counted along it
Sequence of PUM1 PUF domain R5-LYM (Q14671 828-1176 C1007L/R1008Y/Q1011M): as the sequence (Q14671 828-1176 S863G/R864L/Q867R) above, with G36S, L37R, R40Q, C180L, R181Y, Q184M counted along it
Sequence of PUM1 PUF domain R8-PYS (Q14671 828-1176 N1122P/Q1126S): as the sequence (Q14671 828-1176 S863G/R864L/Q867R) above, with G36S, L37R, R40Q, N295P, Q299S counted along it
Sequence of PUM1 PUF domain R5-KFT (Q14671 828-1176 C1007K/R1008F/Q1011T): as the sequence (Q14671 828-1176 S863G/R864L/Q867R) above, with G36S, L37R, R40Q, C180K, R181F, Q184T counted along it
Sequence of PUM1 PUF domain R7-RVL (Q14671 828-1176 S1079R/N1080V/E1083L): as the sequence (Q14671 828-1176 S863G/R864L/Q867R) above, with G36S, L37R, R40Q, S252R, N253V, E256L counted along it

On to “GGCUAGAACUAGUGGAUCCCCCGGCGCCCGGCGGCUCGAGCCCGGGUAAGUGUAAAUUGUCUGCAUGCCGCCGGGCGCCAUGCCUGCAGGUCGACUCUAGAAAACAUG”, for which the binding signal with PUM1 PUF domain R1-GLR is 2.9 log2 enrichment (interaction score).

Turning to “GGCUAGAACUAGUGGAUCCCCCGGCGCCCGGCGGCUCGAGCCCGGGUAAGUGUACAUAGUCUGCAUGCCGCCGGGCGCCAUGCCUGCAGGUCGACUCUAGAAAACAUG”, the binding signal was 1.83 log2 enrichment (interaction score) in the assay with PUM1 PUF domain R4-AMV and 1.65 log2 enrichment (interaction score) with PUM1 PUF domain R4-WGC.

As to “GGCUAGAACUAGUGGAUCCCCCGGCGCCCGGCGGCUCGAGCCCGGGUAAGUGUAAAUAGUCUGCAUGCCGCCGGGCGCCAUGCCUGCAGGUCGACUCUAGAAAACAUG”, the binding signal with PUM1 PUF domain R5-HRM was 1.49 log2 enrichment (interaction score); in the assay with PUM1 PUF domain R8-MWR it was 4.37 log2 enrichment (interaction score); with PUM1 PUF domain R5-LYM, 2.36 log2 enrichment (interaction score); with PUM1 PUF domain R3-RTR, 0.19 log2 enrichment (interaction score); in the assay with PUM1 PUF domain R4-AMV, 3.03 log2 enrichment (interaction score); in the assay with PUM1 PUF domain R5-CHG, 3.32 log2 enrichment (interaction score). The binding signal is 2.13 log2 enrichment (interaction score) in the assay with PUM1 PUF domain R4-VSI; 1.32 log2 enrichment (interaction score) with PUM1 PUF domain R5-RQS; 2.66 log2 enrichment (interaction score) in the assay with PUM1 PUF domain R4-WGC; 1.79 log2 enrichment (interaction score) with PUM1 PUF domain R5-RRL; 6.16 log2 enrichment (interaction score) with PUM1 PUF domain R8-RFV; 5.07 log2 enrichment (interaction score) with PUM1 PUF domain R3-IWA.

With “GGCUAGAACUAGUGGAUCCCCCGGCGCCCGGCGGCUCGAGCCCGGGUAAGUGUCAAUAGUCUGCAUGCCGCCGGGCGCCAUGCCUGCAGGUCGACUCUAGAAAACAUG”, the binding signal with PUM1 PUF domain R5-HRM is 1.79 log2 enrichment (interaction score); in the assay with PUM1 PUF domain R5-KFT, 5.09 log2 enrichment (interaction score); in the assay with PUM1 PUF domain R5-CHG, 1.6 log2 enrichment (interaction score); with PUM1 PUF domain R5-RQS, 4.99 log2 enrichment (interaction score); with PUM1 PUF domain R5-RRL it was 3.98 log2 enrichment (interaction score).

On to “GGCUAGAACUAGUGGAUCCCCCGGCGCCCGGCGGCUCGAGCCCGGGUAAGUUUAAAUAGUCUGCAUGCCGCCGGGCGCCAUGCCUGCAGGUCGACUCUAGAAAACAUG”, for which the binding signal with PUM1 PUF domain R7-RVL was 3.33 log2 enrichment (interaction score).

Take “GGCUAGAACUAGUGGAUCCCCCGGCGCCCGGCGGCUCGAGCCCGGGUAAGUGUAAAUCGUCUGCAUGCCGCCGGGCGCCAUGCCUGCAGGUCGACUCUAGAAAACAUG”: the binding signal with PUM1 PUF domain R1-GLR was 3.78 log2 enrichment (interaction score).

Regarding “GGCUAGAACUAGUGGAUCCCCCGGCGCCCGGCGGCUCGAGCCCGGGUAAGUGUAAGUAGUCUGCAUGCCGCCGGGCGCCAUGCCUGCAGGUCGACUCUAGAAAACAUG”, the binding signal with PUM1 PUF domain R3-RTR is 1.03 log2 enrichment (interaction score); in the assay with PUM1 PUF domain R3-IWA it was 5.56 log2 enrichment (interaction score).

As for “GGCUAGAACUAGUGGAUCCCCCGGCGCCCGGCGGCUCGAGCCCGGGUAAGUGUUAAUAGUCUGCAUGCCGCCGGGCGCCAUGCCUGCAGGUCGACUCUAGAAAACAUG”, the binding signal in the assay with PUM1 PUF domain R5-HRM is 4.33 log2 enrichment (interaction score); with PUM1 PUF domain R5-CHG it was 3.47 log2 enrichment (interaction score); with PUM1 PUF domain R5-RQS, 5.24 log2 enrichment (interaction score); with PUM1 PUF domain R5-RRL, 4.45 log2 enrichment (interaction score).

“GGCUAGAACUAGUGGAUCCCCCGGCGCCCGGCGGCUCGAGCCCGGGUAAGUGUAUAUAGUCUGCAUGCCGCCGGGCGCCAUGCCUGCAGGUCGACUCUAGAAAACAUG”: the binding signal was 1.51 log2 enrichment (interaction score) in the assay with PUM1 PUF domain R4-AMV and 4.53 log2 enrichment (interaction score) in the assay with PUM1 PUF domain R4-WGC.

Turning to “GGCUAGAACUAGUGGAUCCCCCGGCGCCCGGCGGCUCGAGCCCGGGUAAGUGUAAAUGGUCUGCAUGCCGCCGGGCGCCAUGCCUGCAGGUCGACUCUAGAAAACAUG”, the binding signal in the assay with PUM1 PUF domain R1-TVE was 2.57 log2 enrichment (interaction score).

Consider “GGCUAGAACUAGUGGAUCCCCCGGCGCCCGGCGGCUCGAGCCCGGGUAAGUGUAAAAAGUCUGCAUGCCGCCGGGCGCCAUGCCUGCAGGUCGACUCUAGAAAACAUG”, for which, in the assay with PUM1 PUF domain R2-LWY, the binding signal is 8.01 log2 enrichment (interaction score).

Turning to “GGCUAGAACUAGUGGAUCCCCCGGCGCCCGGCGGCUCGAGCCCGGGUAAGUGUAAUUAGUCUGCAUGCCGCCGGGCGCCAUGCCUGCAGGUCGACUCUAGAAAACAUG”, the binding signal in the assay with PUM1 PUF domain R3-RTR was 4.46 log2 enrichment (interaction score).

“GGCUAGAACUAGUGGAUCCCCCGGCGCCCGGCGGCUCGAGCCCGGGUAAGUGUGAAUAGUCUGCAUGCCGCCGGGCGCCAUGCCUGCAGGUCGACUCUAGAAAACAUG”: the binding signal was 4.78 log2 enrichment (interaction score) in the assay with PUM1 PUF domain R5-QWN, 1.05 log2 enrichment (interaction score) in the assay with PUM1 PUF domain R5-RQS and 1.14 log2 enrichment (interaction score) with PUM1 PUF domain R5-RRL.

With “GGCUAGAACUAGUGGAUCCCCCGGCGCCCGGCGGCUCGAGCCCGGGUAAGCGUAAAUAGUCUGCAUGCCGCCGGGCGCCAUGCCUGCAGGUCGACUCUAGAAAACAUG”, the binding signal with PUM1 PUF domain R8-MWR was 4.99 log2 enrichment (interaction score); with PUM1 PUF domain R8-HWR, 7.03 log2 enrichment (interaction score); in the assay with PUM1 PUF domain R8-PYS, 3.23 log2 enrichment (interaction score); in the assay with PUM1 PUF domain R8-RFV, 6.22 log2 enrichment (interaction score).

For “GGCUAGAACUAGUGGAUCCCCCGGCGCCCGGCGGCUCGAGCCCGGGUAAGGGUAAAUAGUCUGCAUGCCGCCGGGCGCCAUGCCUGCAGGUCGACUCUAGAAAACAUG”, the binding signal in the assay with PUM1 PUF domain R8-MWR was 2.37 log2 enrichment (interaction score).
